This test can be described thus: qHTS Assay for Lipid Storage Modulators (AID 1519). On activity change, negative = inhibition: on the % scale 0 is the no-effect control and ±100 the full control effect. Particulars: Drosophila S3 cells, BODIPY lipid droplet/cell ratio, laser cytometry, cells loaded with oleic acid. The source says:
NIH Molecular Libraries Probe Production Centers Network [MLPCN]
NIH Chemical Genomics Center [NCGC]
Assay Submitter (PI): Beller, Mathias; Max-Planck-Institut fur Biophysikalische Chemie
NCGC Assay Overview: Storing lipids as a reservoir for energy or the anabolism of elementary metabolites is a common feature of probably all cells and is conserved from bacteria to humans. The universal cellular lipid storage organelle is the so-called lipid storage droplet (LD). Although ubiquitous, LDs share a simple structure composed of a hydrophobic core that harbors the storage lipids, which is shielded by a droplet-specific phospholipid monolayer to which proteins are attached. The current model of LD biogenesis involves an incorporation of the lipid core into the membrane leaflets of the endoplasmic reticulum (ER) followed by a subsequent budding-like maturation of a LD, which ultimately pinches off. Once released, LD volume can increase by localized lipogenesis or fusion of existing droplets. Storage lipids are re-mobilized enzymatically by lipase activity. Lipase regulation in the adipocyte is heavily studied and involves multiple components including catecholamine signaling, the LD-associated proteins Perilipin and comparative gene identification-58 (CGI-58) and at least two lipases named hormone sensitive lipase (HSL) and adipocyte triglyceride lipase (ATGL). LD regulation outside of the adipocyte is poorly understood and only few components are known. However, there is an urgent need to learn more about ectopic fat depots as mislocalized storage of lipids, for example in the liver or muscle, is an eminent health problem associated with insulin resistance or the metabolic syndrome. We developed a laser-scanning cytometer assay to enable 1,536-well screening and combined the results of the small molecules screen with an RNAi database based on lipid storage.
NCGC Assay Protocol Summary:
We dispensed 4 uL of cells at 1.25 x 10^6 cells/mL into LoBase Aurora COC 1,536-well plates (black walled, clear bottom) with a bottle-valve solenoid-based dispenser (Aurora) to obtain 5,000 cells/well. Triacsin C (Sigma-Aldrich T-4540), an inhibitor of long-chain fatty acyl CoA synthetase that blocks synthesis of triglycerides, was used as a positive control for lipid under-storage. A total of 23 nL of compound solution of different concentrations were transferred to the assay plates using a Kalypsys pin tool equipped with a 1,536-pin array containing 10-nL slotted pins (FP1S10, 0.457-mm diameter, 50.8 mm long; V&P Scientific). One microliter of oleic acid (400 uM) was added, and the plate was lidded with stainless steel rubber gasket lined lids containing pinholes. […] Fluorescence was detected by excitation of the fluorophores with a 488-nm laser on an Acumen Explorer (TTP Lab Tech). The total intensity in channel 1 (500-530 nm) reflected lipid droplet accumulation. […] The ratio of the total intensity in PMT channel 1 over total intensity of channel 3 was also calculated. Percent activity was computed relative to an internal control (100% inhibited lipid droplet deposition due to the presence of 20 uM Triacsin C), which was added to 32 wells/plate.

[1] abbreviates: measured here: cell count channel max response.
[2] abbreviates: measured here: lipid channel max response.

Values joined by “and” are separate entries in the source; they are usually repeats but may differ in a detail not shown here. Equal entries are not always repeated. Inconclusive results are not listed. Active and inactive are the calls of the source. The call rests on the fitted dose curve.

We go through 13 molecules from PubChem BioAssay (NCATS).

As for `CCN1CCC[C@H]1CNC(=O)c1c(OC)ccc(Br)c1OC`, under “at 25.7 µM (top of the series)”, the activity change, negative = inhibition was -6.61% (inactive). The max response is -13.5% under setting [1] and -15.4% under setting [2].

For the molecule `COc1c2occc2c(OC)c2c(=O)cc(C)oc12`, the activity change, negative = inhibition (at 25.7 µM (top of the series)) is 2.26% (inactive). Further, the max response under setting [1] came to 3.81% and the max response under setting [2] turned out to be 5.65%.

As to `CN(C(=O)CN(CCO)CC(=O)N(C)C(C)(C)Cc1ccccc1)C(C)(C)Cc1ccccc1`, the activity change, negative = inhibition (at 25.7 µM (top of the series)) was -12.5% (inactive) and the activity change, negative = inhibition (at 57.5 µM (top of the series)) was 4.59% (inactive). Further, the max response by setting is: under setting [1], -9.05% and 8.48%; under setting [2], -21.3% and 13.9%.

With `NCCc1ccn[nH]1`, the activity change, negative = inhibition (at 25.7 µM (top of the series)) was -0.85% (inactive). Further, the max response by setting is: under setting [1], 12.5%; under setting [2], 11.2%.

`CN1CCN(CCCN2c3ccccc3Sc3ccc(S(=O)(=O)N(C)C)cc32)CC1`: the activity change, negative = inhibition (at 25.7 µM (top of the series)) was -2.96% (inactive). In addition, the max response is -3.59% under setting [1] and -5.35% under setting [2].

Turning to `Cc1ccnc(NS(=O)(=O)c2ccc(N)cc2)n1`, the activity change, negative = inhibition is 2.4% (inactive) (at 25.7 µM (top of the series)) and 7.92% (inactive) (at 57.5 µM (top of the series)). Moreover, the max response is, setting by setting: under setting [1], -11% and -0.764%; under setting [2], -8.59% and 9.99%.

For `CC(=O)c1ccc2c(c1)N(CCCN1CCC(CCO)CC1)c1ccccc1S2`, the activity change, negative = inhibition (at 25.7 µM (top of the series)) is -1.72% (inactive). The max response is -5% under setting [1] and -2.93% under setting [2].

Regarding `Oc1c(Cl)cc(Cl)cc1Sc1cc(Cl)cc(Cl)c1O`, the activity change, negative = inhibition (at 57.5 µM (top of the series)) is 0.0363% (inactive). Also, the max response is, setting by setting: under setting [1], 9.87%; under setting [2], 13.2%.

Take `Oc1ccc(O)cc1`: the activity change, negative = inhibition (at 57.5 µM (top of the series)) is -1.63% (inactive) and -0.961% (inactive). The max response is 3.88% and -20.5% under setting [1]; 3.65% and -23.9% under setting [2].

Consider `OCc1ccccc1O`, for which the activity change, negative = inhibition (at 57.5 µM (top of the series)) is 1.86% (inactive). Besides, the max response runs as follows: under setting [1], -8.44%; under setting [2], 0.187%.

Turning to `CNCCC(Oc1ccccc1C)c1ccccc1` (stereo unspecified), under “at 57.5 µM (top of the series)”, the activity change, negative = inhibition was 2.16% (inactive). Besides, the max response by setting is: under setting [1], 19.1%; under setting [2], 23.2%.

On to `Nc1ccc(C(=O)O)cc1`, for which, under “at 57.5 µM (top of the series)”, the activity change, negative = inhibition is 6.97% (inactive). Also, the max response is, setting by setting: under setting [1], 13.3%; under setting [2], 22.6%.

Take `CN=C(NC#N)NCCSCc1csc(N=C(N)N)n1`: the activity change, negative = inhibition (at 57.5 µM (top of the series)) is 3.24% (inactive). Besides, the max response under setting [1] is -6.42% and the max response under setting [2] was -3.26%.
